Values without a mark were called inactive. Results filed as inconclusive are left out. Where a call stands in place of a potency, no number is given. Calls of active or inactive are those of the source. Unless noted, calls follow the shape of the dose curve; as a rule, active = well fitted curve in the direction sought with a large enough effect; inconclusive = small, poorly fitted or top-dose-only effect, or another doubt; inactive = no such curve, though single readings can be large; an effect the other way counts as inactive or inconclusive.
What was measured:
DFO2036 = assay: qHTS profiling for inhibitors of Plasmodium falciparum proliferation (AID 504749); also: nearly all actives have a fitted effect of over 60% in size; conditions: P. falciparum in erythrocytes, SYBR Green DNA, 72 h; series mostly up to 12.8 µM
In short: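 In a 72 h erythrocytic culture (37 C, humidified, 5% CO2) at 2.5% hematocrit and 0.3% starting parasitemia, compounds were tested; SYBR Green I in detergent lysis buffer stained parasite DNA overnight.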

[1] = qHTS Assay for Identification of Small Molecule Antagonists for NFkB Signaling Pathway (AID 895; active = well fitted inhibition curve with a large enough effect in the signal ratio, with a control signal flat, not every such curve was filed as active; the % refers to the signal ratio)
In short: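 Beta-lactamase reporter read-out (460 and 530 nm emission ratio, 405 nm excitation, 2 hrs substrate loading RT) after 5 hr stimulation with 10 pM TNF alpha in compound-treated NFkB-bla ME-180 cells in low-serum medium.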

[2] = qHTS Assay for Identification of Small Molecule Agonists for Thrombopoietin (TPO) Signaling Pathway (AID 917)
In short: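 Human TPO receptor–transfected Ba/F3 cells (murine, IL-3-dependent) in IL-3-deficient medium; compounds plus TPO at EC50, 26 pM final; 24 hrs, 37 C; GpIIb-luciferase luminescence after 10 min RT detection.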

[3] = molecular target: Muscarinic acetylcholine receptor M1 (Rattus norvegicus) (UniProt P08482); assay: qHTS Assay for Antagonists of Acetylcholine Muscarinic M1 Receptor: Kinetic Measurement of Intracellular Calcium Response (AID 943); also: nearly all actives have a fitted effect of over 75% in size; also: potency is read from the fitted curve at half-maximal effect
Muscarinic acetylcholine receptor M1 (Rattus norvegicus), sequence (P08482 whole entry, looked up): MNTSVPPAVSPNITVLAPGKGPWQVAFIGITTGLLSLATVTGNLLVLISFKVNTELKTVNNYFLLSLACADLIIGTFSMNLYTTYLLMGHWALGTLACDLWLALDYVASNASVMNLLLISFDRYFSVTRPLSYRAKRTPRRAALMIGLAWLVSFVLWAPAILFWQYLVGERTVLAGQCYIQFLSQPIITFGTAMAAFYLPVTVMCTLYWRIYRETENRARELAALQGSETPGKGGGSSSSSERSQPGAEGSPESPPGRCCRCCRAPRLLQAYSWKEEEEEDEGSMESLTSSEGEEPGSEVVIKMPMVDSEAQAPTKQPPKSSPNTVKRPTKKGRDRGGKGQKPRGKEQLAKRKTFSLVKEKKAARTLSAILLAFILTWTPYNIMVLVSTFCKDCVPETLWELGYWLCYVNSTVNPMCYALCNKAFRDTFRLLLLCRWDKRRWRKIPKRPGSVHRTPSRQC
In short: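 Read-out: peak over basal Fluo-4 fluorescence, kinetic at 1 Hz for 4 min after EC80 carbachol (100 nM final). Rat M1-CHO cells, dye loaded 1 h at 37C, compound added 10 min before agonist.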

[4] = molecular target: Cytochrome P450 2D6 (Homo sapiens) (UniProt P10635); assay: qHTS Assay for Inhibitors and Substrates of Cytochrome P450 2D6 (AID 891); also: nearly all actives have a fitted effect of over 60% in size; also: potency is read from the fitted curve at half-maximal effect
Cytochrome P450 2D6 (Homo sapiens), sequence (P10635 whole entry, looked up): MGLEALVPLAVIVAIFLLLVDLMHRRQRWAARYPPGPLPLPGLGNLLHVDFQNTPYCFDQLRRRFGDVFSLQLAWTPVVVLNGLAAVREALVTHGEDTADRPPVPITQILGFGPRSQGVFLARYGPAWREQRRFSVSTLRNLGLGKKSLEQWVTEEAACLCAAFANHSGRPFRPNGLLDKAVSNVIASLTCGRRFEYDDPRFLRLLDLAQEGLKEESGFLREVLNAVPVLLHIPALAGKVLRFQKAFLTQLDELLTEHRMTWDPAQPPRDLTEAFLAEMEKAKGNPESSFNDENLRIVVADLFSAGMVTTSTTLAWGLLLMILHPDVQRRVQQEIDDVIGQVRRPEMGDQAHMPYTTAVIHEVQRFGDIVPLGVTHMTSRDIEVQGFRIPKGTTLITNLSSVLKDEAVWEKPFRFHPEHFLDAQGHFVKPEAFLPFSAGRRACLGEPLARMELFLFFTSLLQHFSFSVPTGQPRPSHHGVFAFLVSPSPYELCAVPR
In short: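 Luminescent read-out of luciferin formed by 5 nM human CYP2D6 demethylating 30 uM Luciferin-ME EGE (Km level) over 60 min at room temperature after NADPH regeneration addition. Data normalized to full inhibition by 1.43 uM quinidine.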

[5] = molecular target: Cytochrome P450 2C19 (Homo sapiens) (UniProt P33261); assay: qHTS Assay for Inhibitors and Substrates of Cytochrome P450 2C19 (AID 899); also: nearly all actives have a fitted effect of over 60% in size; also: potency is read from the fitted curve at half-maximal effect
Cytochrome P450 2C19 (Homo sapiens), sequence (P33261 whole entry, looked up): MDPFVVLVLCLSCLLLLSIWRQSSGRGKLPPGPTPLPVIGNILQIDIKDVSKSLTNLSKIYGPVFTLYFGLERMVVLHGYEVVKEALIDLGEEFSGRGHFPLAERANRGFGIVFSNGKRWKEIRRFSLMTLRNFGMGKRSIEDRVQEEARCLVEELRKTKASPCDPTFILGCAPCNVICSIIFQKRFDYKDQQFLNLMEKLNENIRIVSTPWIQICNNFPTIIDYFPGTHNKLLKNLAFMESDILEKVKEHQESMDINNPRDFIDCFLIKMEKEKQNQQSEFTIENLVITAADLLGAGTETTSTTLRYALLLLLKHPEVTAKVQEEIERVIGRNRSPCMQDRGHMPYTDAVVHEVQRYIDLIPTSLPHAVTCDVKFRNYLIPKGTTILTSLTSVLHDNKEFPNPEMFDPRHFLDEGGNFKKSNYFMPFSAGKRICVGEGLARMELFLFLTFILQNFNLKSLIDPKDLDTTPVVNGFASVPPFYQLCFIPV
In short: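 Reactions contain 5nM enzyme, 10uM Luciferin-H EGE (KM) and 50mM KPO4; compound preincubates 10 min at 37C, NADPH regeneration starts turnover for 60 min. Luminescence after detection reagent gives activity.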

[6] = S16 Schwann cell PMP22 intronic element beta-lactamase assay (AID 624044; calls by dose curve; also: nearly all actives have a fitted effect of over 15% in size)
In short: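 Beta-lactamase reporter under a PMP22 intronic regulatory element in stable S16 rat Schwann cells; 24 h compound exposure. 460 nm blue signal normalized between DMSO (0%) and potassium clavulanate, with 535 nm FRET tracking viability; curves classed by r2 and response.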

[7] = Confirmation and Secondary Assay for Modulators of Hemoglobin Beta Chain Splicing at IVS2 654 locus (AID 910);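 also: HeLa cells stably carrying EGFP split by mutant beta-globin IVS2-654 intron; per-well total GFP intensity by laser scanning cytometry after 2-day treatment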
In short: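 Readout: per-well total peak green fluorescence (488 nm ex, 500–520 nm em) from objects 5–250 µm, reflecting correct splicing of an EGFP-654 reporter. Compounds were applied for 2 days at 37 °C to overnight-plated HeLa EGFP-654 cells; controls were DMSO and 500 nM IVS2-654 PNA.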

[8] = Confirmation and Secondary Assay for Modulators of Hemoglobin Beta Chain Splicing at IVS2 705 locus (AID 930);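 also: HeLa cells stably expressing the EGFP-705 splicing reporter; GFP fluorescence per well restored by corrected splicing of the IVS2-705 intron in EGFP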
In short: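 Secondary splice-site specificity test uses HeLa expressing CMV-driven EGFP interrupted by IVS2-705; cells were treated 2 days at 37C with 500 nM antisense PNA as positive control.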

[9] = molecular target: Cytochrome P450 3A4 (Homo sapiens) (UniProt P08684); assay: qHTS Assay for Inhibitors and Substrates of Cytochrome P450 3A4 (AID 884); also: nearly all actives have a fitted effect of over 50% in size; also: potency is read from the fitted curve at half-maximal effect
Cytochrome P450 3A4 (Homo sapiens), sequence (P08684 whole entry, looked up): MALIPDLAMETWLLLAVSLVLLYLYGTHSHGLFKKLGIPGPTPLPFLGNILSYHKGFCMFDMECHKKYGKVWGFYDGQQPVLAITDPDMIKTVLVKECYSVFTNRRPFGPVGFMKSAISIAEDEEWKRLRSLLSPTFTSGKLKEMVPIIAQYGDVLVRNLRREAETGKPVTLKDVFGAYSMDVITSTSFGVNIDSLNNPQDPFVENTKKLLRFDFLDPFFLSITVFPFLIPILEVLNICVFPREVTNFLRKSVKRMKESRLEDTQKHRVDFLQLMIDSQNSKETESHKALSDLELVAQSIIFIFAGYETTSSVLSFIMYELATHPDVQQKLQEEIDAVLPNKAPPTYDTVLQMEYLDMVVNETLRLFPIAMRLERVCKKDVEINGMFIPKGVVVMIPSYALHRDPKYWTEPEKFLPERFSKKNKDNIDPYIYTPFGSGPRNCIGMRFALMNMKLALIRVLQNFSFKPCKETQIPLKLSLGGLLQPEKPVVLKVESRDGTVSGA
In short: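 Luminescent readout of luciferin produced by CYP3A4 (20 nM) dealkylation of Luciferin-PPXE, 25 uM (its KM). NADPH-driven reaction ran 60 min at RT after 10 min compound preincubation; data scaled to 57 uM ketoconazole as 100% inhibition.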

[10] = molecular target: Cytochrome P450 2C9 (Homo sapiens) (UniProt P11712); assay: qHTS Assay for Inhibitors and Substrates of Cytochrome P450 2C9 (AID 883); also: nearly all actives have a fitted effect of over 60% in size
Cytochrome P450 2C9 (Homo sapiens), sequence (P11712 whole entry, looked up): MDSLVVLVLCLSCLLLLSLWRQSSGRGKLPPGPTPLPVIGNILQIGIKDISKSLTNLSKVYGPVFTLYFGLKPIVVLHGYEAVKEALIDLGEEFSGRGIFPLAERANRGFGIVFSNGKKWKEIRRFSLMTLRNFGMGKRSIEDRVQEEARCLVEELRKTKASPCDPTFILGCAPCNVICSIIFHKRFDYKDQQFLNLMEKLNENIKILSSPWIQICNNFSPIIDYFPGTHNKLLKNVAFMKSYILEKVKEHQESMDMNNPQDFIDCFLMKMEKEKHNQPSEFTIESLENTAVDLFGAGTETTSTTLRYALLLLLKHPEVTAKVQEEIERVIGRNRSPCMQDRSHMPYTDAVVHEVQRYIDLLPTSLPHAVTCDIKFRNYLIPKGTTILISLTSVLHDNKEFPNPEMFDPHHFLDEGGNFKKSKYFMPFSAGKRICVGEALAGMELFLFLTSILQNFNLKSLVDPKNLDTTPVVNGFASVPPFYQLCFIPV
In short: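 Turnover of Luciferin-H (100uM, KM) by 10nM human CYP2C9 was measured over 60 min at 37C with NADPH regeneration; inhibitors and some substrates reduce luminescence. Data normalized to sulphaphenazole 57uM.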

[11] = molecular target: Muscarinic acetylcholine receptor M1 (Rattus norvegicus) (UniProt P08482); assay: qHTS Assay for Antagonists of Acetylcholine Muscarinic M1 Receptor: Measurement of IP-One Response (AID 944); also: nearly all actives have a fitted effect of over 75% in size
In short: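 Read-out: HTRF competition between d2-IP1 and Eu-cryptate anti-IP1 antibody, emission 620 and 665 nm. Stimulus was carbachol, EC80 (200 nM), for 30 min in M1-CHO cells (rat receptor), after 10 min compound pre-treatment.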

[12] = molecular target: DNA dC->dU-editing enzyme APOBEC-3G (Homo sapiens) (UniProt Q9HC16); assay: qHTS for inhibitors of Vif-A3G interactions: Validation (AID 588379)
DNA dC->dU-editing enzyme APOBEC-3G (Homo sapiens), sequence (Q9HC16 whole entry, looked up): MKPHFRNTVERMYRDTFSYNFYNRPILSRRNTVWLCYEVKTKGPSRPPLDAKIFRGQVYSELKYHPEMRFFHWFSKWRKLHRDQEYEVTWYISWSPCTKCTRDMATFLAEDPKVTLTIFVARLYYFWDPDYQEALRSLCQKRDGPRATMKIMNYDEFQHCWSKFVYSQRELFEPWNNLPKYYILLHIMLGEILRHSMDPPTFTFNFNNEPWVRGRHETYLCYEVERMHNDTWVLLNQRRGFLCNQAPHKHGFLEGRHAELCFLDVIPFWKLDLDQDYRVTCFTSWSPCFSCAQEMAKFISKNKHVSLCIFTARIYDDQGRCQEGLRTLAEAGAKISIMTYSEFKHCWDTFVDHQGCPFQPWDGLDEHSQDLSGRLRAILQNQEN
In short: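 Yellow fluorescence (Ex 488, Em 500-530) of Vif-coexpressing HeLa A3G-eYFP cells, scanned by Acumen cytometer, reports blocked A3G degradation. Cells plated at 700/well overnight at 37 deg C before compound addition, then a further overnight compound incubation at 37 deg C.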

NC(=O)OC[C@H](O)COc1ccc(Cl)cc1
Potency (DFO2036): inactive

C[C@H](NCCc1ccc(O)cc1)[C@@H](O)c1ccc(O)cc1
Potency [1]: inactive | outcome [2]: inactive | Potency [3]: 12.6 µM (active)

CC1=C(C(=O)O)N2C(=O)[C@@H](NC(=O)[C@@H](N)c3ccccc3)[C@@H]2SC1
Potency [1]: inactive | outcome [2]: inactive

CC(C)(O/N=C(\C(=O)N[C@@H]1C(=O)N2C(C(=O)[O-])=C(C[n+]3ccccc3)CS[C@@H]12)c1csc(N)n1)C(=O)O
Potency (DFO2036): inactive

CN(C)CCO[C@](C)(c1ccccc1)c1ccccn1
outcome [2]: inactive

CO[C@H]1C[C@@H](O[C@@H]2[C@H](C)[C@H](O[C@@H]3O[C@@H](C)C[C@@H](N(C)C)[C@@H]3O)[C@H](C)C[C@]3(CO3)C(=O)[C@H](C)[C@H](O)[C@H](C)[C@H](C)OC(=O)[C@@H]2C)O[C@@H](C)[C@H]1O
Potency (DFO2036): inactive

C[C@@H](COc1ccccc1)N(CCCl)Cc1ccccc1
Potency [4]: 0.158 µM (active) | Potency [5]: 2 µM (active) | outcome [2]: inactive

CCN1C(=O)N[C@@H](c2ccccc2)C1=O
outcome [6]: inactive

CC1CC2C3CCC4=CC(=O)C=C[C@@]4(C)[C@]3(F)C(O)C[C@]2(C)[C@]1(O)C(=O)CO (some centres undefined)
Potency [7]: inactive | outcome [8]: inactive

NC(N)=NC[C@@H]1COC2(CCCCC2)O1
outcome [6]: inactive | Potency (DFO2036): inactive

C[C@@](N)(Cc1ccc(O)cc1)C(=O)O
Potency [9]: inactive | Potency [7]: inactive | outcome [2]: inactive | outcome [8]: inactive

Cn1c(=O)c2c(ncn2C[C@@H](O)CO)n(C)c1=O
outcome [6]: inactive

CCN1CCC[C@@H]1CNC(=O)c1cc(S(N)(=O)=O)ccc1OC
Potency [10]: inactive | Potency [9]: inactive | Potency [4]: inactive | Potency [1]: inactive | Potency [5]: inactive | outcome [2]: inactive

CO/N=C(/C(=O)NC1C(=O)N2C(C(=O)O)=C(CSc3nc(=O)c(O)nn3C)CSC12)c1csc(N)n1 (centres undefined)
outcome [8]: inactive | Potency (DFO2036): inactive

C1CCN2C[C@H]3C[C@H](CN4CCCCC34)C2C1 (some centres undefined)
Potency [7]: inactive | outcome [8]: inactive

CN(C)CCOC(c1ccccc1)c1ccccc1 (tested in a mixture with another compound)
outcome [8]: inactive

CC[C@H](NC(C)C)[C@H](O)c1ccc(O)c(O)c1
Potency [3]: inactive | Potency [11]: inactive | outcome [6]: inactive

CC(=O)Oc1c(C)c(C)c2c(c1C)CCC(C)(CCCC(C)CCCC(C)CCCC(C)C)O2 (centres undefined)
Potency [9]: inactive | Potency [7]: inactive | outcome [12]: inactive

CNc1nc(-c2ccccc2C(F)(F)F)nc2ccccc12
outcome [8]: inactive

COc1c2ccoc2nc2c(OC)c(OC[C@H](O)C(C)(C)O)ccc12
Potency [10]: inactive | Potency [4]: inactive | Potency [5]: inactive

CCN[C@@H]1C[C@H](C)S(=O)(=O)c2sc(S(N)(=O)=O)cc21
outcome [6]: inactive

CC(=O)Oc1cc(OC(C)=O)c2c(c1)OC(c1ccc(OC(C)=O)c(OC(C)=O)c1)C(OC(C)=O)C2 (centres undefined)
Potency [9]: 31.6 µM (active) | Potency [7]: inactive | outcome [8]: inactive

O=c1[nH]c(=O)n([C@@H]2C[C@H](O)[C@H](CO)O2)cc1I
outcome [6]: inactive

C[C@@H](C(=O)O)c1ccc(C(=O)c2cccs2)cc1
Potency (DFO2036): inactive

— PubChem BioAssay (NCATS)
